# Measured values reported in PubChem BioAssay AID1508602 (The Scripps Research Institute Molecular Screening Center, 2020).
# Hit rate of the full screen: of about 650,000 compounds, about 6,800 (1%) were called active. Shown is part of a subset that was picked to be rich in actives. Values without a mark were called inactive. Rule as the data show it: active = activation above about 4.9%; inactive = the rest.
# Molecular target: G-protein coupled receptor 151 (Homo sapiens) (UniProt Q8TDV0)
# Assay: activators of human GPR151, primary screen, cell-based, PathHunter beta-arrestin, luminescence (AID 1508602);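 also: 0% = median of compound wells and 100% = cells with positive control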
# Conditions: PathHunter beta-arrestin GPR151 cells, at 11.2 µM, active compounds read high
# G-protein coupled receptor 151 (Homo sapiens), sequence (Q8TDV0 whole entry, looked up): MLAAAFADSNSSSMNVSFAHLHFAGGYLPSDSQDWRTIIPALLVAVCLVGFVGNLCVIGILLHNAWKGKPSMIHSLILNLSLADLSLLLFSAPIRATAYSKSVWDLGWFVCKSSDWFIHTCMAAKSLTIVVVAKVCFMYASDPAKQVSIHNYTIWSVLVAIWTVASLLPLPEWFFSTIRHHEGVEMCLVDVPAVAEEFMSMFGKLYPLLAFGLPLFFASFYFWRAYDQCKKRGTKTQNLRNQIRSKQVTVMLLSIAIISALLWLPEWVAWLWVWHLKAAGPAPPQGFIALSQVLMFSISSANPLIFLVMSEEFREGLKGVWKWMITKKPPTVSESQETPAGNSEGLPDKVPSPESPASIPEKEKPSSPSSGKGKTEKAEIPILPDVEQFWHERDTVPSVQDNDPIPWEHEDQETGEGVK
row,Compound,activation
1,CCCCN(C)CCCN(Cc1ccco1)C(=S)Nc1ccc(Cl)c(C)c1,-0.264%
2,O=S(=O)(c1ccc(F)cc1)N1CCN(Cc2ccccc2F)CC1,0.53%
3,COc1ccc(C(C)(C)C)cc1NC(=O)c1ccc2c(c1)NC(=O)C(C)S2 (stereo not given),-1.1%
4,COC(Cn1c(=S)[nH]c2cc3ccccc3cc2c1=O)OC,0.597%
5,O=C(c1ccc(Cl)cc1)N1N=C(c2ccccc2)CC1c1ccc(Cl)cc1 (stereo not given),0.747%
6,CC1=C(C(=O)Nc2cccc(F)c2)C(c2ccccn2)C2=C(CCCC2=O)N1 (stereo not given),4.99% (active)
7,CN(CC(=O)Nc1cccc2c1CCCC2)S(=O)(=O)c1ccc(Cl)cc1,5.67% (active)
8,CCOc1cccc(CN2CCOc3ccc(CN4CCNC(=O)C4CC)cc3C2)c1 (stereo not given),-1.24%
9,c1ccc(Nc2cc(NCc3ccc4c(c3)OCO4)ncn2)cc1,-0.773%
10,COc1cccc(NC(=O)N2CCc3nc(-c4ccncc4)nc(N4CCCCC4)c3C2)c1,-2.11%
11,COc1cc([N+](=O)[O-])ccc1NC(=O)N1CCN(C2CCCCC2)CC1,-0.0069%
12,O=C(Cn1c(=S)nc2ccccn21)N1CCc2ccccc2C1,7.33% (active)
13,CCCCOc1ccc(S(=O)(=O)NC2CCCCC2)cc1,-1.26%
14,Cc1sc(NC(=O)CN(C(=O)c2cccc(F)c2)C2CCCC2)c(C(N)=O)c1C,0.439%
15,CCC1(c2ccc(Cl)cc2Cl)NC(=S)N(c2ccc(C)c(C)c2)N1 (stereo not given),6.17% (active)
16,Cc1cccc(NC(=O)COc2ccc([N+](=O)[O-])cc2)c1,0.0864%
17,CC(NC(=O)C12CC3CC(CC(C3)C1)C2)c1ccccc1 (stereo not given),1.54%
18,Nc1nnnn1/N=C\c1ccc(O)c(O)c1,0.149%
19,CCCCCC(=O)N/N=C(\C)c1ccc(O)cc1,-1.26%
20,O=C(Nc1ccc(N2CCCC2=O)cc1)c1cncc(Br)c1,5.11% (active)
21,COc1ccc(S(=O)(=O)n2nc(-c3cc(OC)cc(OC)c3)cc2N)cc1,-1.02%
22,CCOc1ccc(NC(=O)N2CCC(N(C)CCC(C)C)CC2)cc1,-0.0877%
23,COc1cccc(NC(=O)CCCOc2ccc(C)cc2)c1,0.676%

row,Compound,activation
1,COc1ccc(-c2cc(N)n(S(=O)(=O)c3ccc([N+](=O)[O-])cc3)n2)c(OC)c1,-0.106%
2,COC(=O)c1cc(NC(=O)COc2ccc([N+](=O)[O-])cc2)cc(C(=O)OC)c1,5.49% (active)
3,CCOc1cc(C2C3=C(CCCC3=O)NC3=C2C(=O)CCC3)ccc1OCc1ccc(F)cc1,-0.184%
4,O=C(O)c1c(CNC2CCCCC2)c2ccccc2n1Cc1ccc(Cl)cc1,-0.235%
5,CC(C)N(CCNc1cc(N2CCOCC2)ncn1)C(C)C,-0.393%
6,COc1ccc(C=C(C#N)C#N)c(CSc2ccccn2)c1,5.44% (active)
7,Cc1nn(C)c(C)c1-c1nc2ncnc(NCCO)c2[nH]1,7.4% (active)
8,CCN1CCN(c2cc(Nc3cccc(OC)c3)c3c4c(onc24)-c2ccccc2C3=O)CC1,-1.99%
9,CCCCN(C)CCCNC(=O)C1CCN(c2nc3ccc(OC)cc3s2)CC1,-1.77%
10,COc1cc2nc(-c3cccc(C(C)=O)c3)nc(Nc3ccc(N4CCOCC4)cc3)c2cc1OC,5.83% (active)
11,CC(C)C[C@H]1NC(=O)[C@@H]2C[C@H](NCc3ccccc3)CN2C1=O,2.09%
12,CC(C)(C)NC(=O)C1CC(c2ccccc2Cl)=NO1 (stereo not given),1.12%
13,CCCSc1[nH]c(=O)c(C(=O)O)cc1C#N,-0.367%
14,CC(=O)Nc1cccc(-c2cnc3[nH]c(=O)n([C@@H](C)c4ccccc4)c3n2)c1,0.0611%
15,COc1cccc2c1OCC(CN1CCN(C3CCCCC3)C(CCO)C1)=C2 (stereo not given),2.61%
16,COC(=O)CCCNC(=O)CC1C(=O)NCCN1Cc1ccc2ccccc2c1 (stereo not given),-0.306%
17,Cc1nn(-c2ccccc2)c2c1C(c1ccc(-c3ccccc3)cc1)C(C#N)=C(N)O2 (stereo not given),-3.52%
18,CCOC(=O)c1cc[n+](CC(=O)c2ccc(NC(=O)c3ccccc3)cc2)cc1,-2.71%
19,COc1ccc([C@H](O)[C@@H]2CCCN(C(=O)OC(C)(C)C)C2)cc1,0.253%
20,Cc1cccc(CNc2nc3nc(C)cc(C)n3n2)c1,-0.819%
21,O=C1CCCN1CCn1cnc2c(NCc3nc4ccccc4[nH]3)nc(N3CCc4ccccc4C3)nc21,-1.26%
22,O=C(N/N=C/c1ccc([N+](=O)[O-])cc1)c1cccc(I)c1,-0.236%
23,COc1ccc(C(=O)Cc2cc3ccccc3oc2=O)c(OC)c1,8.65% (active)

row,Compound,activation
1,Cc1ccc(N2C(=O)CC(N3CCN(C(c4ccccc4)c4ccccc4)CC3)C2=O)c(Br)c1 (stereo not given),-0.0796%
2,COc1cc(NC(=O)c2sc3ncnc(N4CCCCC4)c3c2C)cc(OC)c1OC,5.99% (active)
3,Cc1ccccc1-n1nc2c(c1NC(=O)C1CC1)CSC2,1.82%
4,CCN(CC)S(=O)(=O)c1ccc(NC(=O)c2ccc(F)cc2)cc1,-0.476%
5,COc1ccc(CCNC(=S)NCc2cc(C)n(C)n2)cc1OC,14.1% (active)
6,COc1ccc(N2C(=O)C3CCCN3C2c2cc(OC)c(OC)cc2OC)cc1 (stereo not given),-1.11%
7,Cc1ccc(C2=NC(c3ccc(F)cc3)NC(c3cc(Cl)ccc3O)C2)cc1 (stereo not given),1.41%
8,Cc1ccccc1CC1(CO)CCCN(Cc2ccncc2)C1 (stereo not given),5.32% (active)
9,Nc1cc(Cl)ccc1C(=O)OCC(=O)Nc1ccc(N2CCCCC2)cc1,2.3%
10,COC(=O)C1(C)NC(c2ccccc2OC)C2C(=O)N(c3ccccc3)C(=O)C21 (stereo not given),5.08% (active)
11,O=C(Nc1ccccc1[N+](=O)[O-])c1ccc2ccccc2n1,0.441%
12,Cn1ccc(CC(=O)N2CCOc3ccc(CN4CCCC4)cc3C2)c1,-0.228%
13,Cc1cc(C)c(S(=O)(=O)Nc2cccc(N3CCCS3(=O)=O)c2)c(C)c1,0.72%
14,COc1ccc(C(=O)c2snc(Nc3ccccc3)c2N)cc1,0.834%
15,Cc1ccc(C)n1-c1ccc(C(=O)NCC(c2ccco2)N(C)C)cc1 (stereo not given),0.754%
16,CCc1ccc(CN(C)C(=O)CC2(c3ccccc3Cl)CC(=O)N(C)C2=O)cc1 (stereo not given),0.519%
17,Cc1cc(C)cc(OCC(=O)NNC(=O)c2cccc(Cl)c2)c1,0.56%
18,COCC(=O)Nc1c(I)c(C(=O)NCC(O)CO)c(I)c(C(=O)N(C)CC(O)CO)c1I (stereo not given),6.28% (active)
19,CCCc1c(C)nc2c(C(=O)NC3CCCCCCC3)c[nH]n2c1=O,1.02%
20,CCOc1ccc(N2C(=O)C3C4c5ccccc5C(C(C)O)(c5ccccc54)C3C2=O)cc1 (stereo not given),4.96% (active)
21,Cc1c(N=C(Nc2ccccc2)Nc2ccccc2)c(=O)n(-c2ccccc2)n1C,-0.384%
22,C=CCc1ccccc1OCCN1CCNCC1,5.95% (active)
23,COc1cccc(N(CC(=O)NCCSc2ccccn2)S(C)(=O)=O)c1,1.03%

row,Compound,activation
1,COc1cn2c(cc1=O)C(=O)N(CCNC(=O)c1cccc(F)c1)CC2,0.552%
2,Cc1ccc(OCC(=O)Nc2ccc(C)c(Cl)c2)cc1C,1.59%
3,Cc1ccc(CS(=O)(=O)CC2Nc3ccc(C(=O)NC4CCCC4)cc3NC2=O)cc1 (stereo not given),-0.216%
4,CC1CCCC(NC(=O)C2N(CCN3CCCCC3)C(=O)C3C(C(=O)Nc4cc(Cl)cc(Cl)c4)C4C=CC32O4)C1C (stereo not given),-0.312%
5,CCOc1ccc(-n2c(C)cn3c4c(=O)n(CC(C)C)c(=O)n(C)c4nc23)cc1,0.368%
6,O=[N+]([O-])c1ccc(Oc2ccc(Cl)c3cccnc23)c(Cl)c1,0.725%
7,C=CCNC(=O)/C(=C/c1ccc(Cl)cc1)NC(=O)c1ccccc1,3.04%
8,CCOc1cc2c(cc1OCC)C(c1ccc3ccccc3c1)NCC2 (stereo not given),5.53% (active)
9,O=C(Cc1coc2ccc3ccccc3c12)NC1CCN(Cc2ccccc2)CC1,1.58%
10,Fc1cccc(C2=NC3(CCCC3)NC2=S)c1,1.94%
11,CCOCCn1c(=O)c2c(nc3n2CCCN3c2ccc(Br)cc2)n(C)c1=O,0.326%
12,COc1ccc(C(=O)N2CCCN(c3nc4cc(C)c(C)cc4cc3C#N)CC2)cc1OC,2.69%
13,Cc1c2cnn(-c3ccccc3)c(=O)c2c(C)n1CCCC(=O)N1CCN(C)CC1,0.178%
14,COc1ccc(-c2csc3ncc(C(=O)N(C)C(C)C)c(=O)n23)cc1,1.24%
15,Cc1ccc(N2C(=O)CC(NCCc3ccccc3F)C2=O)cc1 (stereo not given),0.306%
16,CCC(C(=O)N1CCCCC1)n1c(C)c2cnn(-c3ccccc3)c(=O)c2c1C (stereo not given),5.32% (active)
17,CCCCOc1ccccc1CNCC,6.95% (active)
18,Cc1c(C(=O)Nc2ccc(F)cc2Cl)sc2ncn(CC(=O)N3CCOCC3)c(=O)c12,-1.55%
19,COc1ccc(NC(=O)CCC(=O)N/N=C/c2cc(Cl)ccc2O)cc1,-1.64%
20,O=C1c2cccc([N+](=O)[O-])c2C(=O)N1c1ccc2ccccc2c1,0.404%
21,O=C(C(Cc1ccccc1)N1C(=O)C2C3c4ccccc4C(c4ccccc43)C2C1=O)N1CCOCC1 (stereo not given),6.8% (active)
